Consider 56 compounds from PubChem BioAssay AID2130 (The Scripps Research Institute Molecular Screening Center, 2009).

In all, about 320,000 compounds went through this assay and about 1,700 (0.53%) were called active.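 Rule for the calls: active = inhibition above the campaign mean of all compounds plus 3 SD (cut at about 26% in these data); inactive = the rest.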 The entries come from a sample that favours actives as a whole.

In this assay the target is Protein phosphatase methylesterase 1 (Homo sapiens) (UniProt Q9Y570). Briefly: PME-1 inhibitors via competitive probe labeling, primary screen, biochemical, fluorescence polarization, FP-Rh probe, HTS (AID 2130).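 Note: competitive labeling of PME-1 active site by serine hydrolase directed probe; 0% = PME-1 with DMSO and 100% = wells lacking PME-1 enzyme; inhibitors block probe labeling so polarization falls and inhibition rises.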 Particulars: recombinant PME-1, FP-Rh probe fluorescence polarization; at 5.9 µM; active compounds read high.
Protein phosphatase methylesterase 1 (Homo sapiens), sequence (Q9Y570 whole entry, looked up): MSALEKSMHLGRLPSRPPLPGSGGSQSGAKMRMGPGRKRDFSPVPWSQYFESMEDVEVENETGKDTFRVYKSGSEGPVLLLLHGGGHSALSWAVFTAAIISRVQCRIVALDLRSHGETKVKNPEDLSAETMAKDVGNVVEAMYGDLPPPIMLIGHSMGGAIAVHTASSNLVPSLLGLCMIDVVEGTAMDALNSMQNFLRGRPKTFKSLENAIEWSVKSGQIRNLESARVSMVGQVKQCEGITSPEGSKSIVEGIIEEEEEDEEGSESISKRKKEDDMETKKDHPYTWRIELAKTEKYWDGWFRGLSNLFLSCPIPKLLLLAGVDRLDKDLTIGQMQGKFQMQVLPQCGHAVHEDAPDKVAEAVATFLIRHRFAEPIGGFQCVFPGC
For the compound `Cc1ccc(-c2ccnc3nc(Sc4ncc(C(F)(F)F)cc4Cl)nn23)cc1`, the inhibition is -0.19% (inactive).

On to `Cc1ccccc1N1CC(C(=O)Nc2ccc3c(c2)OCO3)CC1=O` (stereo unspecified), for which the inhibition was 0.7% (inactive).

In the case of `CSc1ncccc1C(=O)N1CCCC(CCC(=O)NCc2ccccc2F)C1` (stereo unspecified), the inhibition is -3.09% (inactive).

Turning to `CCc1nnc(NC(=O)CSc2nc(SC)ns2)s1`, the inhibition is -0.14% (inactive).

Consider `CCN(CC)C(=O)CSC(Nc1cccc(F)c1)=C(C#N)C#N`, for which the inhibition was -5.27% (inactive).

For the compound `CN(CCc1ccccn1)S(=O)(=O)c1ccc2c3c(cccc13)C(=O)N2`, the inhibition was 7.3% (inactive).

Regarding `Cc1csc2nc(COC(=O)c3cccc(N(C)C)c3)cc(=O)n12`, the inhibition is 3.78% (inactive).

For `O=C(NC(=S)Nc1ncccn1)c1ccccc1Br`, the inhibition was -6.82% (inactive).

Consider `Cc1ccc(C2Nc3cccc4cccc(c34)N2)cc1`, for which the inhibition is 1.72% (inactive).

In the case of `Cc1cccc(N(Cc2ccccc2)C(=O)c2cc(S(=O)(=O)N3CCOCC3)ccc2F)c1`, the inhibition was 8.02% (inactive).

Turning to `Cc1cc(OCC(=O)NCC(O)c2ccccc2)c2c(C)c(C)c(=O)oc2c1` (stereo unspecified), the inhibition is 1.37% (inactive).

As to `COCCN(C(=S)Nc1cccc(Cl)c1C)C(C)c1ccco1` (stereo unspecified), the inhibition is -13.2% (inactive).

Regarding `CCc1nnc(NC(=O)c2sc3nc(C)cc(COC)c3c2N)s1`, the inhibition was -5.69% (inactive).

Take `FC(F)(F)c1nc(-c2ccccc2)ncc1-c1nnnn1-c1ccccc1`: the inhibition was -1.36% (inactive).

`Nc1nonc1-n1nnc(C(=O)N/N=C/c2c[nH]c3ccccc23)c1-c1ccccc1`: the inhibition was 34.1% (active).

As to `O=c1[nH]n(-c2ccc([N+](=O)[O-])cc2)c(=O)c2ccccc12`, the inhibition was 26.6% (active).

Regarding `COc1ccc(F)cc1C(=O)COC(=O)c1n[nH]c(=O)c2ccccc12`, the inhibition was 2.97% (inactive).

As to `COc1cccc(NC(=O)NCCN2CCCCC2)c1`, the inhibition was 0.47% (inactive).

Regarding `COC(=O)c1sc(=S)n(-c2ccc(Cl)cc2)c1C`, the inhibition is -0.65% (inactive).

In the case of `O=C(NCCc1ccccn1)c1nc(Cn2cc([N+](=O)[O-])cn2)no1`, the inhibition is -4.02% (inactive).

As to `Cc1cccc(N2CCN(Cc3nc(C4CC4)no3)CC2)n1`, the inhibition is 0.08% (inactive).

In the case of `CCCCC(=O)Nc1nc(C)c(-c2csc(Nc3ccc(Cl)cc3)n2)s1`, the inhibition was 16.9% (inactive).

As to `COc1cccc(C2Nc3cccc4cccc(c34)N2)c1`, the inhibition is 14.7% (inactive).

For `COC(=O)C1=C(C)NC(=S)NC1c1ccc(OCC(=O)N2CC(C)OC(C)C2)c(OC)c1` (stereo unspecified), the inhibition is 4.05% (inactive).

`CCN1CCN(C(=O)N[C@@H](C(=O)N[C@@H]2C(=O)N3C(C(=O)O)=C(CSc4nnnn4C)CS[C@H]23)c2ccc(O)cc2)C(=O)C1=O`: the inhibition is 1.33% (inactive).

As to `CCCc1cc(-c2nc(-c3ccc(C)cc3)cs2)ccn1`, the inhibition was -6.39% (inactive).

As for `COc1ccccc1-c1sc2ccccc2c1-c1ccc(Br)nc1`, the inhibition is -9.82% (inactive).

For the compound `CN(Cc1c(F)cccc1Cl)S(=O)(=O)c1cccs1`, the inhibition was 4.21% (inactive).

For the compound `C=CCn1cc(-c2cccc(C(F)(F)F)c2)cc(C#N)c1=O`, the inhibition was 1.51% (inactive).

For the compound `COc1ccc(CC(NC(C)=O)C(=O)NC2CCN(C(=O)Nc3ccc(C#N)cc3)CC2)cc1OC` (stereo unspecified), the inhibition was 2.43% (inactive).

`CC(=O)c1c(C)n(-c2ccc(N(C)C)cc2)c2ccc(OCC(N)=O)cc12`: the inhibition is 26.2% (active).

Regarding `COc1ccc(C(=O)Nc2ccccc2C(=O)N/N=C/c2ccc(O)c(OC)c2)cc1`, the inhibition is 33.6% (active).

Turning to `COc1ccc(/C=N/Nc2nc3ccccc3o2)cc1OC`, the inhibition was 23.1% (inactive).

As for `Cc1cc(C)c(C2C3=C(Nc4c2c(C)nn4-c2ccccn2)c2ccccc2C3=O)c(C)c1` (stereo unspecified), the inhibition is -4.18% (inactive).

Turning to `COc1ccccc1N1CCN(C(=O)CCS(=O)(=O)c2ccc3c(c2)NC(=O)C(C)S3)CC1` (stereo unspecified), the inhibition was -1.07% (inactive).

Regarding `CCOC(=O)c1ccc(Nc2cc3ccccc3c(=O)[nH]2)cc1`, the inhibition was 51.5% (active).

`COc1ccc(C2Nc3ccccc3C(=O)N2Cc2ccccc2)cc1Cn1nnc2ccccc21` (stereo unspecified): the inhibition is 8.54% (inactive).

In the case of `CC(=O)c1c(C)n(-c2ccc(C)cc2)c2ccc(O)cc12`, the inhibition is -0.87% (inactive).

For the compound `CCc1ccc2nc3sc(C(=O)Nc4nnc(CC)s4)c(N)c3cc2c1`, the inhibition is 65.8% (active).

`Cc1cc(=O)oc2cc(NC(=O)C3CC(=O)N(Cc4ccccc4)C3)ccc12` (stereo unspecified): the inhibition is 7.03% (inactive).

For `O=c1nc(N2CCOCC2)nc2n1CCO2`, the inhibition is 0.45% (inactive).

Take `COc1ccc(N2C(=O)c3ccccc3NC2c2ccc(OC)c(CN3CCOCC3)c2)cc1` (stereo unspecified): the inhibition was -3.55% (inactive).

`CCOc1ccc(S(=O)(=O)N(CC(=O)NCC(F)(F)F)Cc2ccco2)cc1`: the inhibition is -1.32% (inactive).

Consider `COc1cc(/C=N/Nc2nc3ccccc3s2)ccc1O`, for which the inhibition is 45.3% (active).

Consider `COC(=O)COc1cccc2c(=O)n(CC(=O)NCc3ccccc3)ccc12`, for which the inhibition was -7.45% (inactive).

Regarding `CN(C)C(=O)c1ccc2c(c1)C1C3CCC(C3)C1C(c1ccccc1)N2` (stereo unspecified), the inhibition was 8.08% (inactive).

In the case of `CC(=O)Nc1ccc(S(=O)(=O)N2CCC(C(=O)N[C@@H](Cc3ccccc3)C(=O)O)CC2)cc1`, the inhibition is -6.81% (inactive).

Turning to `N#C/C(=C/c1ccc(N2CCCCC2)o1)C(=O)NCCc1c[nH]c2ccccc12`, the inhibition is 31.4% (active).

In the case of `COc1ccc(NS(=O)(=O)c2cc(C(=O)Nc3ccccc3C(=O)O)ccc2C)cc1`, the inhibition was -3.94% (inactive).

As for `CCOc1cc(C(=O)Nc2c(C)ccc3nsnc23)cc(OCC)c1OCC`, the inhibition was -3.07% (inactive).

Turning to `Cc1cc(C)cc(NC(=S)NCCc2c[nH]c3ccccc23)c1`, the inhibition was 26.7% (active).

As for `O=C(NCCS(=O)(=O)N1CCN(c2ccccc2F)CC1)c1ccc(Br)o1`, the inhibition was 3.82% (inactive).

For the compound `CCCCN1C(N)=NC[C@@H]1CC1CCCCC1`, the inhibition is -2.94% (inactive).

With `O=C(CCC1CCCN(Cc2ccc(O)c(Cl)c2)C1)NCc1ccccc1F` (stereo unspecified), the inhibition was -1.64% (inactive).

For `COc1ccc(CN(Cc2ccc(OC)cc2)C(=O)c2cccs2)cc1`, the inhibition was 4.18% (inactive).

Take `CCOC(=O)c1c(C)oc(C)c(C(=O)OCC)c1=O`: the inhibition is 2.67% (inactive).
